This is an account of results in PubChem BioAssay (NCI).

Test in all cases: NCI-60 one-dose screen, 48 h (100 = growth as untreated, 0 = no growth, -100 = all killed)
In assay [1] the test system is DU-145 prostate. Conditions: 10 µM unless noted.
For assay [2], the system named is K-562 leukemia. Conditions: 10 µM unless noted.
In assay [3] the test system is MALME-3M melanoma. As to conditions: 10 µM unless noted.
For assay [4], the system named is MDA-MB-231 breast. As to conditions: 10 µM unless noted.
In assay [5] the test system is RXF 393 renal. As to conditions: 10 µM unless noted.
Assay [6] has as its system SF-268 CNS. As to conditions: 10 µM unless noted.
The test system of assay [7] is SF-295 CNS. As to conditions: 10 µM unless noted.
The test system of assay [8] is SF-539 CNS. Conditions: 10 µM unless noted.
The subject of assay [9] is UACC-257 melanoma. As to conditions: 10 µM unless noted.
The subject of assay [10] is M14 melanoma. As to conditions: 10 µM unless noted.
Assay [11] concerns HCT-15 colon. Conditions: 10 µM unless noted.
Assay [12] concerns HT29 colon. As to conditions: 10 µM unless noted.
Assay [13] relates to SNB-75 CNS. Conditions: 10 µM unless noted.
The subject of assay [14] is SNB-19 CNS. As to conditions: 10 µM unless noted.
Assay [15] deals with U251 CNS. Conditions: 10 µM unless noted.
Assay [16] has as its system PC-3 prostate. Conditions: 10 µM unless noted.
Assay [17] relates to SK-MEL-5 melanoma. As to conditions: 10 µM unless noted.
Assay [18] has as its system UACC-62 melanoma. Conditions: 10 µM unless noted.
The subject of assay [19] is LOX IMVI melanoma. Conditions: 10 µM.
Assay [20] deals with SK-MEL-28 melanoma. Conditions: 10 µM unless noted.

Compounds without any hit were thinned out: in the full panel of roughly 83,000, 20% have a hit.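 Interpretation: 100, growth as untreated; towards 0, rising growth inhibition; 0, no net growth; 0 to -100, cell death. Compounds scoring below 10 were considered active.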 A number with no mark means an inactive call. Active and inactive are the calls of the source.

Regarding `Cc1c(O)ccc(SC#N)c1C`, the growth was 115% in assay [1]; 104% in [2]; 129% in assay [3]; 84.9% in assay [4]; 112% in assay [5]; 87.1% in [6]. In addition, the growth in assay [7] is 129%; in [8] it was 94.2%; in [9], 107%; in [10] it was 97.4%; in assay [11], 96.9%; in assay [12] it was 112%. Further, the growth was 95.3% in assay [13]; 96.5% in assay [14]; 101% in assay [15]; 86.1% in [16]; 106% in [17]; 94.6% in assay [18]. In addition, the growth in assay [19] is 101%; in assay [20] it was 99.5%.
In the case of `CCC(=O)c1cc([N+](=O)[O-])c(Br)s1`, the growth in [1] is 105%; in assay [2], 44.5%; in [3], 90.5%; in assay [4], 103%; in assay [5] it was 91%; in assay [6] it was 96.6%. For the same molecule, the growth is 103% in assay [7]; 88.5% in assay [8]; 96.5% in assay [9]; 71.6% in assay [10]; 61% in assay [11]; 41.6% in assay [12]. The growth in assay [13] is 95.7%; in [14] it was 99.8%; in assay [15] it was 93.4%; in assay [16], 101%; in assay [17] it was 98.9%; in assay [18], 105%. The growth in [19] is -41.2% (active); in assay [20], 110%.
Regarding `CC(CSc1n[nH]c(=S)s1)c1ccccc1` (centres undefined), the growth in assay [1] was 117%; in assay [2] it was 103%; in [3] it was 110%; in assay [4] it was 103%; in [5] it was 118%; in assay [6] it was 109%. Moreover, the growth in [7] was 106%; in assay [8] it was 119%; in assay [9], 112%; in [10], 106%; in assay [11], 110%; in [12], 126%. Moreover, the growth in assay [13] is 85.1%; in assay [14] it was 102%; in [15] it was 107%; in [16], 102%; in assay [17] it was 103%; in [18], 108%. Moreover, the growth in assay [19] is 97.6%; in [20], 116%.
As for `O=[N+]([O-])c1ccc(C2N(Cc3ccc(Cl)cc3)CCN2Cc2ccc(Cl)cc2)cc1`, the growth is 107% in [1]; 67% in [2]; 109% in assay [3]; 79.6% in assay [4]; 74.4% in assay [5]; 90.1% in [6]. The growth is 92.1% in assay [7]; 86.3% in assay [8]; 92% in [9]; 86.2% in assay [10]; 84.9% in assay [11]; 73.3% in assay [12]. For the same molecule, the growth in [13] is 74.1%; in assay [14], 96.7%; in [15], 87.6%; in assay [16], 82.3%; in assay [17] it was 88.8%; in assay [18], 102%. The growth was 96.9% in assay [19] and 96.3% in [20].
Regarding `CCCCCCCCCCCC1N=C(N)N=C(N)N1c1cccc(Br)c1` (centres undefined), the growth in [1] was 17.7%; in assay [2], -20.1% (active); in assay [3], 76%; in assay [4], -48.1% (active); in [5] it was -32.1% (active); in assay [6] it was 8.27% (active). In addition, the growth in [7] is 18.9%; in assay [8] it was 12%; in assay [9], 61.3%; in [10], 11.4%; in assay [11], 71.5%; in assay [12] it was -81.8% (active). Further, the growth is -12.7% (active) in [13]; -93.6% (active) in assay [14]; -75.2% (active) in assay [15]; -55.2% (active) in assay [16]; 19.3% in assay [17]; 37.9% in assay [18]. Also, the growth in assay [19] was 9.55% (active); in assay [20] it was 70.4%.
Regarding `O=[N+]([O-])/C(=C/c1ccccc1)c1ccccc1`, the growth in [1] was 106%; in [2], 98.3%; in assay [3] it was 98.7%; in [4], 112%; in assay [5], 97.1%; in assay [6], 106%. Besides, the growth in assay [7] is 98.9%; in assay [8], 96%; in assay [9], 103%; in assay [10], 101%; in assay [11], 99.6%; in assay [12], 99%. For the same molecule, the growth in assay [13] is 106%; in [14], 110%; in [15] it was 97.4%; in assay [16], 100%; in assay [18], 108%; in [19] it was 96.3%.
For `O=C1/C(=C\c2ccc([N+](=O)[O-])cc2)CS(=O)(=O)C/C1=C/c1ccc([N+](=O)[O-])cc1`, the growth in [1] is -78.2% (active); in assay [2], -27.8% (active); in assay [3] it was -62.7% (active); in [4] it was -86.9% (active); in assay [5], -100% (active); in [6], -49% (active). Also, the growth in assay [7] was -16% (active); in [8], -64% (active); in assay [9] it was -89.8% (active); in assay [10] it was -92.2% (active); in [11], -86.7% (active); in assay [12] it was -57.7% (active). Besides, the growth was -89.6% (active) in assay [13]; -96.3% (active) in assay [14]; -86.6% (active) in assay [15]; -81.6% (active) in assay [16]; -90.7% (active) in assay [18]; -82.8% (active) in [19].
Consider `COc1cc(NCc2ccc3nc(N)nc(N)c3c2C)cc(OC)c1OC` (tested in a mixture with another compound), for which the growth in assay [1] was 49.6%; in [2], 27.9%; in assay [3], 37.2%; in assay [4], 61.6%; in assay [5], 30.1%; in assay [6], 24.1%. Also, the growth in assay [7] was 17.1%; in [8] it was 25.3%; in assay [9], 23.5%; in assay [10], 20.9%; in [11], 26.1%; in assay [12], 20%. The growth in [13] is 33.1%; in assay [14], 31.8%; in assay [15], 31.2%; in assay [16], 23.4%; in assay [18], 30.5%; in assay [19], 16.3%.
